The values below come from PubChem BioAssay (NCATS).

The target of test [1] is Cytochrome P450 3A7 (Homo sapiens) (UniProt P24462). Nature of the test: Cytochrome P450 family 3 subfamily A member 7 (CYP3A7) small molecule antagonists: luciferase biochemical qHTS assay (AID 1963596). Also: nearly all actives have a fitted effect of over 40% in size. Also: potency is read from the fitted curve at half-maximal effect. As to activity change, negative = inhibition: % is scaled to controls: 0 for no effect and ±100 for the full control effect. Particulars: P450-Glo CYP3A7 enzyme luminescence, 1 h; series mostly up to 57.4 µM. In short, it runs like this:
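P450-Glo luminescent assay: CYP3A7 enzyme converts a proluciferin substrate to luciferin, detected by luciferase reagent; light proportional to activity. Compounds in DMSO preincubated 10 min with enzyme-substrate mix at room temperature, then NADPH regeneration added for 1 h.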
In general terms: Quantitative high-throughput screening tests each substance at several concentrations.

Test [2] is described as follows: Viability qHTS for spleen associated tyrosine kinase inhibitor (SYKi) naive MV4-11 cells (AID 1963823). Also: nearly all actives have a fitted effect of over 40% in size. Also: potency is read from the fitted curve at half-maximal effect. Particulars: MV4-11 AML viability, CellTiter-Glo luminescence, 72 h; series mostly up to 45 µM. The method, boiled down:
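Seeding of 500 SYKi-naive MV4-11 cells per well onto pre-dispensed compounds preceded a 72 hr incubation at 37 C. Luminescent CellTiter-Glo signal, read after 10 min at room temperature, reflected viable cells.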

Test [3] is described as follows: Viability qHTS for spleen associated tyrosine kinase inhibitor (SYKi) drug resistant MV4-11 cells (AID 1963824). Also: nearly all actives have a fitted effect of over 35% in size. Also: potency is read from the fitted curve at half-maximal effect. To be noted: SYKi-resistant MV4-11 viability, CellTiter-Glo, 72 h; series mostly up to 45 µM. In short, it runs like this:
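SYK inhibitor-resistant MV4-11 AML cells, 500 per well, added to predispensed compounds and incubated 72 hr at 37 C, 5% CO2. Viability measured by CellTiter-Glo luminescence after 10 min at room temperature.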

The nature of test [4]: Cellular viability qHTS for adrenocortical cancer (ACC) cell line SW-13 (AID 1963989). Also: nearly all actives have a fitted effect of over 65% in size. Also: potency is read from the fitted curve at half-maximal effect.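 As to activity (max response): cells grown in serum-free medium with ITS supplement; % is scaled to controls: 0 for no effect and ±100 for the full control effect.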 To be noted: SW-13 ACC cells viability, CellTiter-Glo, 48 h; activity (max response): hits give low values. The method, boiled down: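 Here, serum-free SW-13 cultures were dosed up to 46 uM. Following 48 h, ATP-dependent luminescence (CellTiter-Glo) reported viable cells, and logistic modeling produced IC50 values.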

Test [5] is described as follows: Cellular viability qHTS for adrenocortical cancer (ACC) cell line NCI-H295R (AID 1963990). Also: nearly all actives have a fitted effect of over 60% in size. Also: potency is read from the fitted curve at half-maximal effect.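 As to activity change, negative = viability loss: 0% = DMSO only wells and -100% = full killing with cytotoxic reference compound.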 To be noted: CellTiter-Glo ATP luminescence, 48 h; series mostly up to 46.1 µM. The method, boiled down: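 Viability of NCI-H295R after 48 h of treatment (final up to 46 uM) measured through cellular ATP luminescence.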
Test [6] can be described thus: Quantitative highthroughput screen to assess conditional lethalithy of NOMO1 cells grown in RPMI1640 with untreated serum (RPMI+s) (AID 1963876).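 Also: 100% = DMSO wells and 0% = empty wells without cells; nearly all actives have a fitted effect of over 35% in size.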 Particulars: NOMO1 AML cells in RPMI+serum, CellTiter-Glo viability, 48 h; series mostly up to 45.8 µM. In short, it runs like this: (§1)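 Each medium arm—HPLM with 10% dialyzed FBS, or RPMI1640 with 5 mM glucose and 10% untreated or dialyzed FBS—was screened against an 11-point, 3-fold compound titration for 48 h at 37 °C, with CellTiter-Glo luminescence as endpoint.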
(Cellular ATP, detected with luciferase, serves as a proxy for viable cell number.)

Test [7] in a line: Quantitative highthroughput screen to assess conditional lethalithy of SEM cells grown in Human Plasma-Like Medium with dialyzed fetal bovine serum (HPLM+ds) (AID 1963882). Also: nearly all actives have a fitted effect of over 35% in size. Particulars: SEM B-ALL cells in HPLM+ds, CellTiter-Glo viability, 48 h; series mostly up to 45.8 µM. In short, it runs like this:
as §1

Test [8] is described as follows: Quantitative highthroughput screen to assess conditional lethalithy of P12 Ichikawa cells grown in RPMI1640 with dialyzed fetal bovine serum (RPMI+ds) (AID 1963880).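 Also: 100% = DMSO wells and 0% = empty wells on each plate; nearly all actives have a fitted effect of over 35% in size.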 To be noted: ATP luminescence, 48 h; Potency: P12-Ichikawa viability; series mostly up to 45.8 µM. The method, boiled down:
as §1

“And” between values parts separate entries of the source, which are not always exact repeats. Equal entries are not always repeated. Results filed as inconclusive are left out. Unmarked numbers belong to inactive results. The source made the active and inactive calls. Calls follow the shape of the dose curve; as a rule, active = well fitted curve in the direction sought with a large enough effect; inconclusive = small, poorly fitted or top-dose-only effect, or another doubt; inactive = no such curve, though single readings can be large; an effect the other way counts as inactive or inconclusive.

Chain of Cytochrome P450 3A7 (Homo sapiens) (P24462 whole entry, looked up): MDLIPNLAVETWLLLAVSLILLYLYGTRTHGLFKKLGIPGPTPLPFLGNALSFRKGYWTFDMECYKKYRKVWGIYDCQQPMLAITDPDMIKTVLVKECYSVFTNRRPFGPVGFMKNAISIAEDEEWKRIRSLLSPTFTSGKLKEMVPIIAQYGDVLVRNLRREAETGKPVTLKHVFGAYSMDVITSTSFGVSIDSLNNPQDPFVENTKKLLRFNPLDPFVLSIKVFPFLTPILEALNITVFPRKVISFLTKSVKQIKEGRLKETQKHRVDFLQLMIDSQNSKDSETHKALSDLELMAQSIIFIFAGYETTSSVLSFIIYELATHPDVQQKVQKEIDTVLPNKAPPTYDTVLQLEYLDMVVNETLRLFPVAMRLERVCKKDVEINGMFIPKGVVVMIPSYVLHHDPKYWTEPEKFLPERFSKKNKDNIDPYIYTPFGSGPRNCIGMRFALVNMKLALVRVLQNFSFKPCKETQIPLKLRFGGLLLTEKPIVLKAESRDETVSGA

Turning to `O=C(O)C(Cl)Cl`, the Potency result in test [1], in test [2] and in test [3] was “inactive” each time. For the same compound, in test [4], the activity (max response) is 11.1%.

As to `CCN(Cc1ccc(Cl)nc1)/C(=C/[N+](=O)[O-])NC`, the Potency entry in test [1], in test [2], in test [3] and in test [5] was “inactive” each time. Moreover, the activity (max response) in test [4] is 3.71%.

`NP(N)(=O)NC(=O)c1ccc(F)cc1`: the Potency result in test [1], in test [2], in test [3] and in test [5] was “inactive” throughout. Also, in test [4], the activity (max response) was 6.62%.

For `CCOC(=O)NC(C)(C)Cc1ccc(Cl)cc1`, the Potency result in test [1], in test [2] and in test [3] was “inactive” throughout. Also, the activity (max response) in test [4] is -3.94%.

In the case of `CCCN(CCC)c1c([N+](=O)[O-])cc(S(N)(=O)=O)cc1[N+](=O)[O-]`, the Potency was 1.12 µM (active) in test [1]; 21.7 µM (active) in test [2]; 21.7 µM (active) in test [3]; 7.94 µM (active) in test [4]; 7.94 µM (active) in test [5].

For the compound `C=C1CC[C@@]2(O)[C@H]3Cc4ccc(O)c5c4[C@@]2(CCN3CC2CC2)[C@H]1O5`, the Potency entry in test [1], in test [2] and in test [3] was “inactive” in each case. In addition, the activity (max response) in test [4] is 2.67%.

Regarding `COC(=O)C1=CCCN(C)C1`, the Potency entry in test [1], in test [2], in test [3] and in test [5] was “inactive” throughout. For the same compound, the activity (max response) in test [4] is 1.83%.

In the case of `CCS(=O)(=O)C(C)(C)S(=O)(=O)CC`, the Potency entry in test [1], in test [2], in test [3] and in test [5] was “inactive” each time. Also, the activity (max response) in test [4] was -10.9%.

`CN1C(=O)CN=C(c2ccccc2)c2cc([N+](=O)[O-])ccc21`: the Potency entry in test [1], in test [2], in test [3] and in test [5] was “inactive” throughout. In addition, the activity (max response) in test [4] was 6.26%.

Take `COP(=S)(OC)Oc1cc(Cl)c(Cl)cc1Cl`: the Potency in test [1] is 13.8 µM (active). The Potency entry in test [2] and in test [3] was “inactive” throughout. For the same compound, the activity (max response) in test [4] is 7.21%.

On to `O=C(CCCCl)c1ccc(F)cc1`, for which the Potency result in test [1], in test [2], in test [3] and in test [5] was “inactive” in each case. In test [4], the activity (max response) is 6.97%.

Turning to `CC(C)(N)Cc1ccc(Cl)cc1`, the Potency result in test [1], in test [2], in test [3] and in test [5] was “inactive” throughout. The activity (max response) in test [4] is 9.02%.

Turning to `CCOC(=O)NC(O)C(Cl)(Cl)Cl` (configuration not stated), the Potency entry in test [1], in test [2], in test [3] and in test [5] was “inactive” each time. Further, in test [4], the activity (max response) was 3.24%.

On to `NCC(CC(=O)O)c1ccc(Cl)cc1` (configuration not stated), for which the activity change, negative = inhibition in test [1] was -9.7% [at 0.91 µM]. The viability (% of control) in test [2] is 90.7% [at 0.588 µM]. The viability, % of control in test [3] is 103% [at 0.588 µM]. Also, the activity (max response) in test [4] is -6.89%. The activity change, negative = viability loss in test [5] was -4.36% [at 0.587 µM].

In the case of `CCN(CC)C(C)C(=O)c1ccccc1` (configuration not stated), the Potency result in test [1], in test [2], in test [3] and in test [5] was “inactive” in each case. For the same compound, the activity (max response) in test [4] was 11.1%.

In the case of `CC(Cc1ccccc1)N(C)Cc1ccco1` (configuration not stated), the Potency result in test [1], in test [2], in test [3] and in test [5] was “inactive” in each case. Further, the activity (max response) in test [4] is -0.53%.

With `CCCC[N+]1(C)[C@@H]2CC(OC(=O)[C@H](CO)c3ccccc3)C[C@H]1[C@@H]1O[C@@H]12` (some centres not stated), the Potency entry in test [1], in test [2], in test [3] and in test [5] was “inactive” throughout. For the same compound, the activity (max response) in test [4] was 15.3%.

Consider `O=C(O)CCCCCCNC1c2ccccc2CCc2ccccc21`, for which the Potency entry in test [1], in test [3] and in test [5] was “inactive” in each case. In addition, the Potency in test [2] is 0.473 µM (active). Also, the activity (max response) in test [4] was 1.72%.

Turning to `CC(Cc1ccc(O)cc1)NCC(O)c1cc(O)cc(O)c1` (configuration not stated), the Potency result in test [1], in test [2], in test [3] and in test [5] was “inactive” throughout. Besides, the activity (max response) in test [4] was 10.9%.

For the compound `C[C@@H]1O[C@@H](O[C@H]2C[C@@H](O)[C@]3(CO)[C@H]4[C@H](O)C[C@]5(C)[C@@H](C6=CC(=O)OC6)CC[C@]5(O)[C@@H]4CC[C@]3(O)C2)[C@H](O)[C@H](O)[C@H]1O`, the Potency result in test [1] is “inactive”. Moreover, the Potency was 119 nM (active) and 79.6 nM (active) and 46.8 nM (active) in test [2]; 84.1 nM (active) and 63.2 nM (active) and 33.2 nM (active) in test [3]; 20.6 nM (active) and 44.7 nM (active) in test [4]; 36.6 nM (active) and 56.2 nM (active) in test [5].

In the case of `O=C(Oc1ccc([N+](=O)[O-])cc1)N1CCN(Cc2cccc(Oc3ccccc3)c2)CC1`, the Potency entry in test [6] and in test [7] was “inactive” in each case.

As for `CN(C)[C@@H]1C(=O)C(C(N)=O)=C(O)[C@@]2(O)C(=O)C3=C(O)c4c(O)cccc4[C@@](C)(O)[C@H]3[C@H](O)[C@@H]12`, in test [8], the Potency entry is “inactive”.

Consider `O=[N+]([O-])c1c(Cl)c(Cl)cc(Cl)c1Cl`, for which the Potency entry in test [1] is “inactive”. Moreover, the activity (max response) in test [4] was -0.162%.

In the case of `O=C(O)Cc1ccccc1`, the Potency result in test [1], in test [3] and in test [5] was “inactive” in each case. For the same compound, the activity (max response) in test [4] is -6.54%.

Consider `CCOCCOC(C)=O`, for which the Potency entry in test [1] is “inactive”. Besides, the activity (max response) in test [4] is 7.41%.

Consider `CC1Sc2c(C(=O)O)c(=O)c3cc(F)c(N4CCNCC4)cc3n21` (configuration not stated), for which the Potency result in test [1] and in test [5] was “inactive” throughout. In addition, the activity (max response) in test [4] was 7.63%.

Turning to `CCC1(C2=NCCN2)Cc2ccccc2O1` (configuration not stated), the Potency entry in test [1], in test [3] and in test [5] was “inactive” throughout. In test [4], the activity (max response) is 12%.

As to `COCCOCCO`, the Potency result in test [1], in test [3] and in test [5] was “inactive” each time. Moreover, in test [4], the activity (max response) was -1.21%.

Regarding `CC(C)N(CCC(C(N)=O)(c1ccccc1)c1ccccn1)C(C)C` (configuration not stated), the Potency result in test [1], in test [3] and in test [5] was “inactive” in each case. In addition, the activity (max response) in test [4] is 4.36%.
